Results reported in PubChem BioAssay (EPA / NIEHS).
Results filed as inconclusive are left out. Calls of active or inactive are those of the source. Rule for the calls, unless noted: active = hit-call score of the fitted dose curve at least 0.9, where 1 is the maximum; inconclusive = response in the unintended direction; inactive = score below 0.9.

Key:
[1] = read-out: Thyroid Hormone Responsive (THRSP), THRSP (gene 7069); assay: LTEA_HepaRG_THRSP: Life Technologies and Expression Analysis (LTEA) Assay for Thyroid Hormone Responsive (THRSP) using HepaRG (AID 2283536; active = hit-call score of the fitted dose curve at least 0.9, where 1 is the maximum; inactive = score below 0.9); conditions: mRNA level, 48 h; actives raise or lower the signal
How it was run: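 mRNA induction or loss relative to 0.5% DMSO vehicle was fitted bidirectionally across an eight-point curve whose highest exposure was 100 uM. Human HepaRG liver cells received chemicals in duplicate over 48 h before RNA extraction.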

[2] = read-out: Cellular tumor antigen p53 (Homo sapiens) (UniProt P04637); assay: LTEA_HepaRG_TP53: Life Technologies and Expression Analysis (LTEA) Assay for Tumor Protein P53 (TP53) using HepaRG (AID 2283537; active = hit-call score of the fitted dose curve at least 0.9, where 1 is the maximum; inactive = score below 0.9); conditions: mRNA level, 48 h; actives raise or lower the signal
How it was run: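 HepaRG, 48 h exposure, top 100 uM, half-log 8-point, 0.5% DMSO vehicle, duplicates. Read: TP53 mRNA by TaqMan qRT-PCR, normalised to ACTB/GAPDH/POLR2A; bidirectional fit vs DMSO.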

[3] = read-out: UDP glucuronosyltransferase (UGT1A1), UGT1A1 (gene 54658); assay: LTEA_HepaRG_UGT1A1: Life Technologies and Expression Analysis (LTEA) Assay for UDP glucuronosyltransferase (UGT1A1) using HepaRG (AID 2283538; active = hit-call score of the fitted dose curve at least 0.9, where 1 is the maximum; inactive = score below 0.9); conditions: mRNA level, 48 h; actives raise or lower the signal
How it was run: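 Readout is UGT1A1 transcript level by qRT-PCR, normalized to three housekeeping genes, after 48 h chemical treatment of HepaRG cells. Concentrations ran from 100 uM down in half-log steps with 0.5% DMSO, and gain or loss relative to DMSO was fitted.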

[4] = read-out: UDP glucuronosyltransferase (UGT1A6), UGT1A6 (gene 54578); assay: LTEA_HepaRG_UGT1A6: Life Technologies and Expression Analysis (LTEA) Assay for UDP glucuronosyltransferase (UGT1A6) using HepaRG (AID 2283539; active = hit-call score of the fitted dose curve at least 0.9, where 1 is the maximum; inactive = score below 0.9); conditions: mRNA level, 48 h; actives raise or lower the signal
How it was run: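 HepaRG, 48 h post-plating switch to serum-free induction medium; chemical 48 h, 100 uM top, half-log x8, duplicate, 0.5% DMSO. Phenobarbital 1mM induction control. UGT1A6 mRNA by TaqMan qRT-PCR; gain/loss fit vs DMSO.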

[5] = read-out: X-box binding protein 1 (XBP1), XBP1 (gene 7494); assay: LTEA_HepaRG_XBP1: Life Technologies and Expression Analysis (LTEA) Assay for X-box binding protein 1 (XBP1) using HepaRG (AID 2283540; active = hit-call score of the fitted dose curve at least 0.9, where 1 is the maximum; inactive = score below 0.9); conditions: mRNA level, 48 h; actives raise or lower the signal
How it was run: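 Transcript levels of XBP1, measured by qRT-PCR and normalised to three housekeeping genes, were fitted bidirectionally relative to 0.5% DMSO controls. Human HepaRG cells received eight-point half-log dilutions from 100 uM for 48 h.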

[6] = LTEA_HepaRG_LDH_cytotoxicity: Cytotoxicity Assessment in the Life Technologies and Expression Analysis (LTEA) Assay (AID 2283563);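 for AC50: LDH activity released into spent culture medium as a marker of cell death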
How it was run: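 Cells were thawed and plated for 48 h. Medium was then replaced with serum-free induction medium. Chemicals (8 half-log points, maximum 100 uM, 0.5% DMSO) were added in duplicate for 48 h, after which spent medium was assayed for LDH.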

[7] = target: Cellular tumor antigen p53 (Homo sapiens) (UniProt P04637); assay: TOX21_p53_BLA_p2_ratio: Tox21 HCT-116 p53 Agonism Beta-lactamase Assay, Ratio, Phase 2 (AID 2283592)
How it was run: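 HCT116 p53-bla; 4000 cells/well; 5 h pre-incubation; cpd in DMSO, 217-fold dilution; 16 h 37C/5% CO2; CCF4-AM 2 h RT; Ex 405, Em 460/530 ratio; DMSO = baseline; positive fitting direction.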

[8] = TOX21_p53_BLA_p3_viability: Viability Assessment in the Tox21 HCT-116 p53 Agonism Beta-lactamase Assay, Phase 3 (AID 2283593);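 note: cells exposed to compound for 16 h before reading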
How it was run: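 Cellular ATP was quantified by CellTiter-Glo luminescence, read after 30 min at room temperature. Beforehand, HCT116 cells (4000/well) received compound 5 h post-seeding, 217-fold diluted from DMSO, then incubated 16 h at 37C.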

[9] = target: Cellular tumor antigen p53 (Homo sapiens) (UniProt P04637); assay: TOX21_p53_BLA_p3_ratio: Tox21 HCT-116 p53 Agonism Beta-lactamase Assay, Ratio, Phase 3 (AID 2283596)
How it was run: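 HCT116 p53-bla cells (4000/well) given compound in DMSO (217-fold dilution) after 5 h, incubated 16 h at 37C. CCF4-AM substrate 2 h at room temperature; 460/530 nm emission ratio, gain fitted against DMSO.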

[10] = TOX21_p53_BLA_p4_viability: Viability Assessment in the Tox21 HCT-116 p53 Agonism Beta-lactamase Assay, Phase 4 (AID 2283597);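 note: hits lower the luminescence signal meaning cytotoxicity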
How it was run: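 Cells plated, 5 h pre-incubation; DMSO compounds pinned (217-fold dilution); 16 h, 37C/5% CO2; CCF4-AM 2 h RT; CellTiter-Glo 30 min RT; luminescence read.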

[11] = target: Cellular tumor antigen p53 (Homo sapiens) (UniProt P04637); assay: TOX21_p53_BLA_p5_ratio: Tox21 HCT-116 p53 Agonism Beta-lactamase Assay, Ratio, Phase 5 (AID 2283599)
How it was run: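 Beta-lactamase reporter ratio (blue 460 nm over green 530 nm, 405 nm excitation) after 2 h CCF4-AM loading, in HCT-116 cells exposed 16 h at 37 C to compounds pinned at 217-fold dilution. Increases relative to DMSO baseline scored.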

[12] = TOX21_p53_BLA_p5_viability: Viability Assessment in the Tox21 HCT-116 p53 Agonism Beta-lactamase Assay, Phase 5 (AID 2283600)
How it was run: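 4000 cells/well; 5 h pre-incubation; DMSO compounds pin-transferred, 217-fold dilution; 16 h, 37C/5% CO2; CCF4-AM 2 h RT; CellTiter-Glo 30 min RT; luminescence.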

[13] = Tanguay_ZF_120hpf_MORT_legacy: (Legacy) Oregon State University Tanguay Lab 120 Hour Post-fertilization zebrafish Assay for Mortality (AID 2283633);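 for AC50: fitted as increase in binary mortality versus DMSO negative control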
How it was run: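 5D WT zebrafish, chorion removed 4 hpf; 1 embryo/well from 6 hpf; static exposure to 120 hpf, 28C, dark, sealed. Final DMSO 0.64%. Readout: binary mortality, brightfield, 24 + 120 hpf; DMSO as negative control.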

[14] = Tanguay_ZF_120hpf_YSE_legacy: (Legacy) Oregon State University Tanguay Lab 120 Hour Post-fertilization zebrafish Assay for Yolk Sac Edema (AID 2283634)
How it was run: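 Dechorionate (pronase, 4 hpf) → place one 6 hpf embryo per well → static compound exposure, sealed and foil-covered, 28C, to 120 hpf → record yolk sac edema as present or absent. Final DMSO 0.64%.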

[15] = Tanguay_ZF_120hpf_AXIS_legacy: (Legacy) Oregon State University Tanguay Lab 120 Hour Post-fertilization zebrafish Assay for Body Axis Malformation (AID 2283635)
How it was run: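 Chorion is removed with pronase at 4 hpf, then single 6 hpf embryos are dosed (final DMSO 0.64%) and held statically at 28C in sealed, foil-covered plates. At 120 hpf body axis malformation is recorded as present or absent.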

[16] = Tanguay_ZF_120hpf_EYE_legacy: (Legacy) Oregon State University Tanguay Lab 120 Hour Post-fertilization zebrafish Assay for Eye Malformation (AID 2283636)
How it was run: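 Read-out is binary presence or absence of eye malformation, scored by brightfield microscopy at 120 hpf. Single larvae were exposed from 6 hpf in embryo medium containing 0.64% DMSO, with DMSO as baseline.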

[17] = Tanguay_ZF_120hpf_SNOU_legacy: (Legacy) Oregon State University Tanguay Lab 120 Hour Post-fertilization zebrafish Assay for Snout Malformation (AID 2283637)
How it was run: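 Snout malformation read as a yes/no call on brightfield images of 120 hpf larvae (Tropical 5D strain). Static exposure began at 6 hpf on dechorionated embryos in 0.64% DMSO, with gain of signal analysed versus DMSO controls.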

[18] = target: Cellular tumor antigen p53 (Homo sapiens) (UniProt P04637); assay: TOX21_p53_BLA_p4_ratio: Tox21 HCT-116 p53 Agonism Beta-lactamase Assay, Ratio, Phase 4 (AID 2283601)
How it was run: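 Signal is the blue/green (460nm/530nm) ratio of cleaved versus uncleaved CCF4-AM substrate, read after 2 h substrate loading. Cells were HCT116 carrying the p53-responsive beta-lactamase reporter, dosed 16 h at 37C, 5% CO2; CellTiter-Glo measured in parallel.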

Measured: AC50

Cellular tumor antigen p53 (Homo sapiens), sequence (P04637 whole entry, looked up): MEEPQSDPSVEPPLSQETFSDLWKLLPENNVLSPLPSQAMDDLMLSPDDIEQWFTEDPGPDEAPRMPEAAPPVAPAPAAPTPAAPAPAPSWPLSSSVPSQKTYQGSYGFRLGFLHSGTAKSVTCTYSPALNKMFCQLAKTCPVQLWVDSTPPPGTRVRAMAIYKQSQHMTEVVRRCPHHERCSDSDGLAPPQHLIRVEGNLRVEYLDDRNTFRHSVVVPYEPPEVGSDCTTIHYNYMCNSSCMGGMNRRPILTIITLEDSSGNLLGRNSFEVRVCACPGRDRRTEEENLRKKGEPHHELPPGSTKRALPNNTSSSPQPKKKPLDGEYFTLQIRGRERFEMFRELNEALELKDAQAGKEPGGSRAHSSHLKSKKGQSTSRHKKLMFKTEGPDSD

CCCCN(CC)c1c([N+](=O)[O-])cc(C(F)(F)F)cc1[N+](=O)[O-]
active: [3] 32.2 µM
not listed: [18]
inactive: all other assays above

CCOP(=O)(OCC)Oc1cc(C)nc(C(C)C)n1
not listed: [10] | [18]
inactive: all other assays above

CCOP(=O)(SC(C)CC)N1CCSC1=O (centres undefined)
inactive: [1] | [3] | [4] | [5] | [6] | [13] | [14] | [15] | [16] | [17]

C[N+]1(C)CCCCC1
not listed: [8] | [10] | [12]
inactive: all other assays above

CCOP(=S)(OCC)OC(Cl)C(Cl)(Cl)Cl (centres undefined)
active: [3] 30.7 µM
not listed: [10] | [11]
inactive: all other assays above

CCc1cnc(C2=NC(C)(C(C)C)C(=O)N2)c(C(=O)O)c1 (centres undefined)
inactive: [1] | [3] | [4] | [5] | [6] | [13] | [14] | [15] | [16] | [17]

C=C(C)[C@H]1Cc2c(ccc3c2O[C@@H]2COc4cc(OC)c(OC)cc4[C@@H]2C3=O)O1
inactive: [5] | [14] | [15] | [16] | [17]
active: [1] 1.36 µM | [3] 23.7 µM | [4] 23.4 µM | [6] 6.74 µM | [13] 0.347 µM
